From PubChem BioAssay
Most compounds without a hit are left out; they make up all but 9% or so of the library.
ALDH1A1 block: qHTS Assay for Inhibitors of Aldehyde Dehydrogenase 1 (ALDH1A1); Potency, µM (series often up to 75.3 µM), for the others: at the top dose activity, negative = inhibition, most hits filed as inhibitors; Purified ALDH1A1, NADH fluorescence, propionaldehyde substrate; Aldehyde dehydrogenase 1A1 (Homo sapiens), P00352; 7.3% of 220,000 active;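 note: potency is the fitted concentration of half-maximal effect; plate controls were no enzyme wells and a reference inhibitor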
HPGD inh: qHTS Assay for Inhibitors of HPGD (15-Hydroxyprostaglandin Dehydrogenase); purified HPGD, NADH fluorescence kinetic, PGE2 substrate; Potency, µM, for inactives: top-dose activity change, negative = inhibition, most hits filed as inhibitors; 15-hydroxyprostaglandin dehydrogenase [NAD(+)] (Homo sapiens), P15428; 4.3% of 150,000 active; note: potency is the fitted concentration of half-maximal effect
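20 nM HPGD preincubated 15 min at room temperature with compound in 50 mM Tris-HCl pH 8, 0.01% Tween 20. Started with 1 mM NAD+ and 30 uM prostaglandin E2; NADH fluorescence (360/450 nm) read 5 times over 30-s intervals, last minus first.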
IMPase cell inh: qHTS Assay for Identifying the Cell-Membrane Permeable IMPase Inhibitors; CHO-M1 cells, IP1 accumulation, HTRF TR-FRET ratio; inhibition (IP1 accumulation), % at 46.1 µM; 120,000 tested, under 10 active; AID 901, 2007; active = well fitted curve in the direction sought with a large enough effect in the signal ratio, not every such curve was filed as active; inconclusive = small, poorly fitted or top-dose-only effect, or a change in a side signal; inactive = no such curve, though single readings can be large or run the other way; the % refers to the signal ratio;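 note: cells stimulated with carbachol in lithium chloride buffer; plate controls were DMSO basal wells for no effect and reference inhibitor wells for full effect; higher means more IMPase inhibition seen as more IP1 and lower FRET ratio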
Target sequence (P97697 whole entry, looked up): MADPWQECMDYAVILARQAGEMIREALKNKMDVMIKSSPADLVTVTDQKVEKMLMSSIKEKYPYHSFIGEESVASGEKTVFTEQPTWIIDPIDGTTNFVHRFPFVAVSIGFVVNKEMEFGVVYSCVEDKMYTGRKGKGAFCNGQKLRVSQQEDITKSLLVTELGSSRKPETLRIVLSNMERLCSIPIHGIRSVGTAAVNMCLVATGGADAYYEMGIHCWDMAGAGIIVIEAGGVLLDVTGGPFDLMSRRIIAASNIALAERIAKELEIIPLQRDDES
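Seeded CHO-M1 cells were dosed with compound at up to 46 uM, stimulated with carbachol for 30 min, then lysed in IP-One detection reagents. Higher IP1 lowers the TR-FRET signal.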
* hit, by the source's call; ? = inconclusive; / = no result given; [ ] = another dose, or the depositor's remark. Unless noted, calls come from the whole dose curve; as a rule, active = well fitted inhibition curve with a large enough effect (not every such curve was filed as active); inconclusive = small, poorly fitted or top-dose-only effect, or another doubt; inactive = no such curve, though single readings can be large or run the other way. Unless noted, % is set by controls: 0 for no effect and ±100 for the full control effect.

SMILES	ALDH1A1 block	HPGD inh	IMPase cell inh
CS(=O)(=O)N1CCC2(CC1)CN(C(=O)Nc1cccc(F)c1)C2	7%	2%	/
N#CCCN(C(=O)COc1ccc(F)cc1Br)c1ccccc1F	18µM*	/	/
CC(=O)N[C@@H](Cc1c[nH]c2ccccc12)C(=O)O	4%	-16%	/
COCCCN1C(=O)c2ccc(C(=O)Nc3ccc(OC)cc3)cc2C1=O	?	-5%	-4
COc1cccc(CNC(=O)CCC2CCCN(C(=O)c3ccc(C)nc3)C2)c1 (stereo not drawn)	2%	/	/
Cc1ccc2[nH]c3c(c2c1)CN(C(=O)CN1CCN(c2cccc(C)c2C)CC1)CC3	4.5µM*	?	8
Fc1cccc(Cl)c1CSc1nnnn1-c1ccc2c(c1)OCO2	14µM*	-16%	-2
COc1ccc(CNC(=O)C(C)Sc2ccc(C)cc2)cc1 (stereo not drawn)	14µM*	/	/
Cc1cc(Cl)ccc1NC(=S)Nc1cccnc1	-8%	2%	2
CCOc1ccc2nc3c(cc2c1)CN(CCOC)C(=NCCOC)S3	4%	-3%	6
CCOc1cccc(N2C(=O)CC(N3CCC(C(N)=O)(N4CCCCC4)CC3)C2=O)c1 (stereo not drawn)	25µM*	-13%	-1
COC(=O)c1ccccc1NC(=O)Cc1nc(-c2ccccc2)sc1-c1ccc(C)cc1	10µM*	-24%	8
CC(NC(=O)CSc1nc2c(c(C(F)(F)F)n1)CCc1ccccc1-2)c1ccccc1 (stereo not drawn)	-6%	-17%	?
C/C=C/OC(=O)NC(c1ccccc1)[C@]1(C(C)=O)CCOC1=O (stereo partly drawn)	-17%[13.5 µM]	/	/
S=C(NNc1ccc2ccccc2c1)NC1CCCCC1	-7%	-7%	10
Cc1ccc(C(=O)ONc2ccc(N=O)cc2)cc1	?	-6%	0
CC1(C)CC(=O)N(Cc2ccccc2)C(=O)C1	-1%	0%	/
O=C(CSc1nc2c(sc3ccccc32)c(=O)n1Cc1ccco1)NCC1CCCO1 (stereo not drawn)	18µM*	5%	-5
COc1ccc(C(C)=O)cc1CS(=O)(=O)CC(=O)O	3%	/	/
CCCNC(=O)c1cc2c(C(F)(F)F)nn(C)c2s1	?	-17%	-8
COc1ccccc1-n1c(N)c(C(N)=O)sc1=S	28µM*	28µM*	2
O=C(/C=C1\NCC2c3ccccc3CCN2C1=O)c1ccccc1 (stereo not drawn)	20µM*	-19%	1
CCOc1ccc(C(=O)NC(=S)Nc2ccccc2N2CCCCC2)cc1[N+](=O)[O-]	?	-19%	/
COc1ccc2[nH]cc(CCNc3ccnc(-c4c(C)noc4C)n3)c2c1	11%	/	/
CCOc1ccc(NS(=O)(=O)c2cnc(Cl)c(Cl)c2)cc1	?	-3%	/
SMILES	ALDH1A1 block	HPGD inh	IMPase cell inh
CS(=O)(=O)Oc1ccc2c(c1)O/C(=C\c1cccnc1)C2=O	11µM*	/	/
CCOC(=O)c1cc2occc2n1CC(=O)N1CCCc2ccccc21	8.9µM*	-16%	13
O=C(Nc1c(-c2ccccc2)nc2sccn12)c1ccccc1	0%	-6%	0
c1ccc(-n2ncc3c(N4CCN(CCOc5cccc6ccccc56)CC4)ncnc32)cc1	?	?	1
CCN(CC)C(=O)C(=O)N/N=C/c1ccc(C(=O)O)cc1	7%	-6%	-13
Fc1ccc(NC(=S)N2CCN(c3ncccn3)CC2)cc1	2%	/	/
COc1ccccc1NS(=O)(=O)c1cc(N)ccc1N1CCCCC1	3.2µM*	/	/
Cc1cc(C)c2c(-c3ccc(-c4ccc(C(F)(F)F)cc4)cc3)cc(=O)oc2c1	-6%	-8%	/
O=C(c1ccc(F)cc1)N(C(=O)c1ccc(F)cc1)c1ncccn1	-5%	/	/
Fc1ccc(C2C3=C(Nc4ncnn42)c2ccccc2OC3c2ccncc2)cc1 (stereo not drawn)	?	?	6
COc1cc2ccccc2cc1C(=O)Nc1ccc2oc(-c3ccc(F)cc3)nc2c1	/	/	-9
COc1ccc(S(=O)(=O)NN=C2CCCCC2)cc1	0.63µM*	-10%	-1
O=C(CCCN1CCC(c2ccccc2)C1)c1ccc2c(c1)OCCO2 (stereo not drawn)	-6%	-4%	3
